# Laboratory results published in PubChem BioAssay AID778 (Sanford-Burnham Center for Chemical Genomics, 2007).
# The whole screen tested about 96,000 compounds, of which about 20,000 (21%) were called active. Not all results are given here. A number with no mark means an inactive call.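 How the source made its calls: active means CYP2C19 inhibition above a set limit at 5 µM in the primary screen (cut at about 50% in these data); inactive means the rest.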
# Target: Cytochrome P450 2C19 (Homo sapiens) (UniProt P33261)
# Test: blockers of cytochrome P450 2C19 activity – biochemical, luminescence, ADME assay, primary screen (AID 778);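 further: plate controls were negative control wells for no effect and 2.5 mM tranylcypromine positive control for full effect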
# Settings: CYP2C19 Supersomes, luciferin-H EGE luminescence, 30 min; at 5 µM; active compounds read high
# Chain of Cytochrome P450 2C19 (Homo sapiens) (P33261 whole entry, looked up): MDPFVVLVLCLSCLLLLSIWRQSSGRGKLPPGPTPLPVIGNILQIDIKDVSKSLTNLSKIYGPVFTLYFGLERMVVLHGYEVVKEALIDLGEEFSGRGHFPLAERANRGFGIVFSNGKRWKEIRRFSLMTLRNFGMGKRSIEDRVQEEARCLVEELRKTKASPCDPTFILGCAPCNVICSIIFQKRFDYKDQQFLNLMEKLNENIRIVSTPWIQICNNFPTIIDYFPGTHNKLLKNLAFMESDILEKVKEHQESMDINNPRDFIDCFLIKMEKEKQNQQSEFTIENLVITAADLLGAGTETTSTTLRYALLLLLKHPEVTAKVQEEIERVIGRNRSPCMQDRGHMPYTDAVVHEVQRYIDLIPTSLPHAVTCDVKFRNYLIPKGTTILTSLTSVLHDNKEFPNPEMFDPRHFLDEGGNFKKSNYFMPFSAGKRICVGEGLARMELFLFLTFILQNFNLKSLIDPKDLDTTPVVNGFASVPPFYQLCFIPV
row,Structure (SMILES),inhibition
1,FC(F)(F)c1cc(-c2ccco2)nc(N2CCOCC2)n1,-16.1%
2,O=C(c1cccs1)N1CCN(C(=O)N2CCOCC2)CC1,2.3%
3,CC12c3ccccc3C(c3ccccc31)C1C(=O)N(Cc3cccnc3)C(=O)C12 (stereo not drawn),81.2% (active)
4,CC1CCN(C(=O)CN(c2ccc(Oc3ccccc3)cc2)S(C)(=O)=O)CC1,28.4%
5,COCc1nc2ccccc2n1Cc1ccccc1Br,55.6% (active)
6,O=c1ccn(Cc2ccccc2Cl)cc1,-3%
7,COc1cc(/C=N/O)cc(Br)c1OCc1cccc(Cl)c1,4.4%
8,CC1=C(C(N)=O)C(c2sccc2C)n2nnnc2N1 (stereo not drawn),7.6%
9,CC1CCc2c(sc3c2C2=NS(=O)(=O)CCN2C=N3)C1 (stereo not drawn),-10%
10,COc1ccccc1NC(=O)/C=C/C(N)=O,-0.2%
11,C=C(C)Cn1c(SCC(=O)NCc2ccco2)nc2sc3c(c2c1=O)CCC3,7.7%
12,COc1cc(/C=C(/NC(=O)c2ccccc2)C(=O)Nc2cccc(O)c2)c([N+](=O)[O-])cc1OC,6.1%
13,FC(F)(F)c1nc2ccccc2nc1N/N=C/c1ccc(Cl)cc1,16.6%
14,O=C(CSc1ncccn1)NC(=O)NCc1ccccc1,13.9%
15,Cc1ccc(S(=O)(=O)N(CC(=O)NCCSC2CCCCC2)c2ccccc2F)cc1,-4.4%
16,CCOCCCNC(=O)C(NC(=O)c1ccc(=O)[nH]c1)c1ccc(C)cc1 (stereo not drawn),5.2%
17,COc1ccccc1CNC(=O)c1ccc(SC)cc1OC,78.9% (active)
18,Nc1cc(=O)nc(SCc2ccccc2)n1Cc1ccco1,32.6%
19,CC(C)C(C(=O)NC1CCCCC1)N(CC1CCCO1)C(=O)CNS(=O)(=O)c1ccc(F)cc1 (stereo not drawn),-10.8%
20,Cc1ccc(NC(=O)c2ccc(CSc3ncnc4nc[nH]c34)cc2)c(C)c1,11.8%
21,O=P(O)(CN1CCCCC1)CN1CCCCC1,-0.9%
22,O=C(c1ccco1)N1CCN=C1SCc1cccc(Cl)c1,20.6%
23,CCSc1nc(=S)n(CC)c(C)c1C(C)=O,-23.9%
24,FC(F)(F)c1cccc(NC(=S)Nc2cccc(Cl)c2)c1,74.9% (active)
25,O=C(Nc1ccccc1)N1CCN(Cc2ccccc2)CC1,76.7% (active)
26,CSc1cccc(NC(=O)C2CCCN2S(=O)(=O)c2ccc3c(c2)CCC(=O)N3)c1 (stereo not drawn),56.8% (active)
27,CCOc1cc2[nH]c(=S)n(CCN3CCCCC3C)c(=O)c2cc1OCC (stereo not drawn),2.3%
28,CC(C)c1ccc(NC(=O)NC2CCCCC2)cc1,-15.2%
